12-LOX inh: ALOX12 (human) lipoxygenase inhibition | purified 12hLO, xylenol orange hydroperoxide absorbance | Potency, µM (top dose mostly 108 µM), without a hit: at the highest dose activity change, negative = inhibition, most hits filed as inhibitors | 580,000 tested, 1.1% active | AID 1671190 | P18054; note: % is set by controls: 0 for no effect and ±100 for the full control effect
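Purified human 12hLO (150 nM final) in 25 mM Hepes, 0.01% Triton X-100, pH 7.0 was preincubated 15 min at room temperature with compound. Then 40 uM arachidonic acid was added, 30 min. Hydroperoxide was read by Fe-XO absorbance ratio 573/405 nm.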
BAZ2B inh: blocks human BAZ2B; AlphaScreen BAZ2B-H3K14Ac peptide displacement; AID 504333; Q9UIF8; 360,000 tested, 4.4% active; Potency, µM (highest dose often 114 µM), without a hit: top-dose activity change, negative = inhibition, usual class: inhibitors; note: % is set by controls: 0 for no effect and ±100 for the full control effect; nearly all actives have a fitted effect of over 60% in size
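Inhibition is scored as reduced AlphaScreen emission. The BAZ2B/b-H3(5-23)K14Ac complex (50 nM each) in PBS pH 7.4, 0.01% Tween-20 meets compound (up to 110 uM) for 30 min at RT before bead addition.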
G9a inh: inhibitors of human histone lysine methyltransferase G9a; Q96KQ7; G9a H3K9 monomethylation, AlphaScreen, 2 h; Potency, µM (highest dose often 102 µM), for the others: at the highest dose activity, negative = inhibition, actives largely listed as inhibitors; 350,000 tested, 8.8% active; note: % is set by controls: 0 for no effect and ±100 for the full control effect; nearly all actives have a fitted effect of over 75% in size
Target sequence (Q96KQ7 913-1193 limits assumed): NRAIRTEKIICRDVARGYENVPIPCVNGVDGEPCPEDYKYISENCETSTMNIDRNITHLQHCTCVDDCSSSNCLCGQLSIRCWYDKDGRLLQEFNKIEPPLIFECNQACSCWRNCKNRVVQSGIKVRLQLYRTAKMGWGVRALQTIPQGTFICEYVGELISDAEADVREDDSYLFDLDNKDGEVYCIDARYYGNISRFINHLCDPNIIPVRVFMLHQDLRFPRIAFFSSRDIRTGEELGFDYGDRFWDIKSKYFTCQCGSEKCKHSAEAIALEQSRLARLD
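AlphaScreen read-out: biotin-H3K9 peptide (500 nM) methylation by 20 nM enzyme with 20 uM SAM, 2 h at room temperature after 15 min compound preincubation; anti-monomethyl H3K9 antibody plus donor/acceptor beads, 10 min dark.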
HP1b binding inh: inhibitors of HP1-beta chromodomain binding to methylated histone tails. 390,000 tested, 0.56% active. P83916. Potency, µM (doses to about 114 µM), for inactives: at the top dose activity change, negative = inhibition, most hits filed as inhibitors. AlphaScreen HP1-beta / biotin-H3K9me3 peptide binding; note: nearly all actives have a fitted effect of over 70% in size
Target sequence (P83916 whole entry, looked up): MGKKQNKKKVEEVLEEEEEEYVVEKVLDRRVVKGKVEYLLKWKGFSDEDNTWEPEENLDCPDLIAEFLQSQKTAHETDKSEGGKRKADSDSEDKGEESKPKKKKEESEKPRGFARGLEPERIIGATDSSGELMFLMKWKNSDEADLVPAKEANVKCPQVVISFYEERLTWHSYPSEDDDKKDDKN
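HP1-beta protein (50 nM final) preincubated 30 min at room temperature with biotinylated H3(1-18)K9me3 peptide (50 nM) in PBS pH 7.4, 0.01% Tween-20, then compound added for 30 min. AlphaScreen streptavidin donor/nickel chelate acceptor beads (10 ug/mL final), 30 min dark, luminescence read.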
JMJD2A Tudor: inhibitors of human JMJD2A Tudor domain; Potency, µM (highest dose often 114 µM), for inactives: at the highest dose activity change, negative = inhibition, most hits filed as inhibitors; 390,000 tested, 4.4% active; AlphaScreen JMJD2A-Tudor / H3K4me3 peptide binding; O75164; AID 504339; note: % is set by controls: 0 for no effect and ±100 for the full control effect; nearly all actives have a fitted effect of over 50% in size
Sfp inh: inhibitors of Bacillus subtilis Sfp phosphopantetheinyl transferase. Q9F4F7. Biochemical Sfp PPTase activity, qHTS. Potency, µM, without a hit: largest response in the series, negative = inhibition, most hits filed as inhibitors. 310,000 tested, 3.5% active. AID 1490;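 note: the enzyme is Sfp with the accession as filed and its product quenches rhodamine fluorescence; 0% = enzyme reaction without inhibitor and -100% = no enzyme wells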
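With Hepes-Na pH 7.6 buffer containing 10 mM MgCl2, Sfp (15 nM) modified BHQ-2-YbbR (12.5 uM) using rhodamine-CoA (5 uM). Two reads 30 minutes apart at 525/598 nm yielded each well's rate.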
Numbers without * were called inactive; ? = inconclusive; . = not tested or not shown; ! = a repeat was not active; [ ] = remark or other dose. A selection: hits, their analogues and other compounds. The true share with any hit is near 8.7%. Calls come from the whole dose curve; as a rule, active = well fitted curve in the direction sought with a large enough effect; inconclusive = small, poorly fitted or top-dose-only effect, or another doubt; inactive = no such curve, though single readings can be large; an effect the other way counts as inactive or inconclusive. Potency is the fitted concentration of half-maximal effect.

SMILES	12-LOX inh	BAZ2B inh	G9a inh	HP1b binding inh	JMJD2A Tudor	Sfp inh
Cn1c(SCc2ccc(C#N)cc2)nnc1-c1cccc(Cl)c1	3%	-2%	2%	16%	-11%	21%
CC(=O)Nc1ccc(N=Cc2ccc(N(C)C)cc2)cc1	6%	.	.	.	.	.
CC(C)=NOCc1ccc(-c2cn([C@@H]3COC[C@@H]3O)nn2)cc1	.	.	.	.	.	14µM*
Cc1sc(NC(=O)C2CCCCC2C(=O)O)c(C(N)=O)c1-c1ccccc1 (centres undefined)	?	-2%	35µM*	-9%	-16%	2%
COc1cccc(CN(C)C(=O)c2cc(-c3ccc(F)cc3)nc3ccccc23)c1	.	?	?	51%	10%	22µM*
O=C1CC(Cc2ccccc2)C(=O)N1Cc1ccco1 (centres undefined)	.	-33%	45µM*	16%	-20%	14µM*
CCOC(=O)c1sc(-c2ccc(Br)cc2)cc1N	-16%	26%[57.1 µM]	2%[12.7 µM]	81%	25%	-13%
Cc1nn(-c2ccccc2)c(Cl)c1C(=O)OCC(=O)NCCc1ccc(S(N)(=O)=O)cc1	-21%	-24%	50µM*	21%	-17%	.
COc1ccc(N2CCN(CC(O)COCCOc3ccc(Br)cc3)CC2)cc1 (centres undefined)	?	45µM*	10µM*	10%	-20%	-11%
O=[N+]([O-])c1cccc(NC(=S)NCc2ccncc2)c1	-24%	-14%	35µM*	-4%	-24%	13µM*
O=C(Nc1ccc(Cl)cc1C(=O)O)c1ccc2c(c1)C(=O)N(Cc1ccco1)C2=O	?	50µM*	11µM*	-9%	56µM*	-23%
CCOC(=O)C1CCCCN1Cc1cccc(Oc2ccccc2)c1 (centres undefined)	14µM*	63%	53%	107%	65%	7%
CCOc1ccc(N2CC(=O)N/C2=N\c2nc(C)cc(C)n2)cc1	?	-5%	56µM*	25%	?	-4%
Cc1cccc(NC(=O)N2CCC(OC3CCN(S(C)(=O)=O)CC3)CC2)c1C	29%	.	.	.	.	.
NC(N)=Nc1nc(-c2ccc3ccccc3c2)cs1	-17%	.	.	.	.	.
CCCCC1CCC(C(=O)Nc2c(C(C)C)cccc2C(C)C)CC1 (centres undefined)	25%	.	.	.	.	.
COc1ccc(NC2=C(c3ccc(OC)cc3)C(=O)c3ccccc32)cc1	-18%	-29%	-10%[59 µM]	-3%	-23%	1%
Cc1ncc2n1C(=O)N(C1CCN([S+](=O)([O-])c3cccc(C(F)(F)F)c3)CC1)C2	-3%	.	.	.	.	.
O=C(C1=C(O)C(=O)N(c2nc3ccc(Cl)cc3s2)C1c1ccco1)c1ccco1 (centres undefined)	7.9µM*!	45µM*	?	28µM*	13µM*	.
Cc1nc(CN2CCOc3cc([S+](=O)([O-])Nc4ccccc4)ccc3C2)cs1	27%[176 µM]	.	.	.	.	.
CCCCCCn1c(SCC(=O)Nc2ccccc2)nc2c1c(=O)[nH]c(=O)n2C	-17%	.	.	.	.	.
CCC1(c2ccccc2)NC(=O)N(CC(=O)N(C)CC(=O)Nc2ccc(F)c(F)c2F)C1=O (centres undefined)	?	-4%	3%[0.501 µM]	3%	-8%	.
C=C(C)CCC(C)N1CCC(n2nccc2NC(=O)CCCc2ccccc2)CC1 (centres undefined)	42%	-15%	79µM*	14%	-13%	9%
O=C(O)CCOc1ccc(Br)cc1	13%	.	.	.	.	.
COc1ccc(NC(=O)CC(C)C)c2cccnc12	20%	.	.	.	.	.
SMILES	12-LOX inh	BAZ2B inh	G9a inh	HP1b binding inh	JMJD2A Tudor	Sfp inh
CO[C@H]1C=CO[C@@]2(C)Oc3c(C)c(O)c4c(O)c(c5c(c4c3C2=O)NC2(CCN(CC(C)C)CC2)N=5)=NC(=O)C(C)=CC=C[C@H](C)[C@H](O)[C@@H](C)[C@@H](O)[C@@H](C)[C@H](OC(C)=O)[C@H]1C	9%[57.4 µM]	.	.	.	.	.
O=C(COC(=O)c1cccc([N+](=O)[O-])c1C(=O)OCC(=O)c1ccc(Br)cc1)c1ccc(Br)cc1	-9%	.	.	.	.	.
CCOC(=O)c1cc(S(=O)(=O)Nc2ccc(OC)c(Cl)c2)[nH]n1	?	56µM*	8.9µM*	12%[57 µM]	-34%	.
c1ccc(-c2ccc(CN3CCSCC3)cc2)cc1	?	?	.	?	20µM*	?
Oc1ccc(/C=C/c2nc(-c3ccccc3O)n(-c3ccccc3)n2)c(O)c1	?	32µM*	?	1%	?	.
Cc1ccc(C(=O)N2CCCC3(C2)C(=NC2CCCCC2)NC(=O)N3c2cccnc2)cc1 (centres undefined)	2%[6.33 µM]	.	.	.	.	.
COc1ccccc1COC(=O)N/C=C/c1ccco1	50µM*	?	20µM*	6%	-31%	?

Screens deposited in PubChem by National Center for Advancing Translational Sciences (NCATS).
